Lassa entry inh – qHTS for Inhibitors of binding or entry into cells for Lassa Virus. 1.2% of 300,000 active. Potency, µM (series often up to 37.9 µM), for the others: at the highest dose activity change, negative = inhibition, usual class: inhibitors. Lassa virus pseudotype entry inhibition, cell reporter. AID 540256, 2011; calls by dose curve; tested in HEK293 cells; also: potency is read from the fitted curve at half-maximal effect; nearly all actives have a fitted effect of over 50% in size
MARV entry inh – qHTS for inhibitors of binding or entry into cells for Marburg Virus; Marburg virus pseudotyped entry inhibition, cell reporter; Potency, µM (titrated, usually from 37.8 µM), for inactives: at the highest dose activity change, negative = inhibition, actives largely listed as inhibitors; 1.8% of 300,000 active; calls by dose curve; tested in HEK293 cells; also: potency is read from the fitted curve at half-maximal effect
Vaccinia mCherry – qHTS for Stage-Specific Inhibitors of Vaccinia Orthopoxvirus: mCherry Reporter Primary qHTS | Vaccinia virus mCherry reporter infection, fluorescence | AID 720579, 2013 | Potency, µM (titrated, usually from 36.5 µM), for inactives: at the highest dose activity change, negative = inhibition, hits mostly inhibitors | 0.63% of 310,000 active; calls by dose curve; tested in A549 cells; also: potency is read from the fitted curve at half-maximal effect; nearly all actives have a fitted effect of over 35% in size
HCMV antiviral – qHTS Assay for inhibitors of the human cytomegalovirus (HCMV). HFF cells, HCMV-luciferase reporter, 72 h; stronger effect = lower value. activity change, negative = inhibition, % at 57.5 µM. 4.5% of 410,000 active; in the data active = activity change below about -60%; inconclusive = no clear call, values can overlap the other calls; inactive = above about -39%
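Inhibition of viral replication was scored as loss of reporter luminescence in HFFs infected with HCMV-luciferase (MOI 1 PFU/cell) for 72 h; compounds tested at 2 doses, normalized to buffer and Salinomycin controls.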
VACV Venus inh – qHTS for Stage-Specific Inhibitors of Vaccinia Orthopoxvirus: Venus Reporter Primary qHTS; 0.46% of 330,000 active; Vaccinia virus Venus reporter expression, fluorescence; AID 720580, 2013; Potency, µM (titrated, usually from 36.5 µM), for the others: top-dose activity change, negative = inhibition, actives largely listed as inhibitors; calls by dose curve; tested in A549 cells; also: potency is read from the fitted curve at half-maximal effect; nearly all actives have a fitted effect of over 30% in size
FMDV inh – High Throughput Screening for Foot and Mouth Disease Virus Antivirals. Potency, µM (highest dose often 57.9 µM), for inactives: top-dose activity change, negative = inhibition, actives largely listed as inhibitors. AID 1159524, 2015. 1.2% of 410,000 active. FMDV antiviral cell-based qHTS; calls by dose curve; tested in HEK293T cells; also: read-out not given here; potency is read from the fitted curve at half-maximal effect; nearly all actives have a fitted effect of over 45% in size
* = called active by the depositor; i = inactive; ? = inconclusive; · = no result shown; ! = repeats disagree; [ ] = remark or other dose. This is a sample that favours compounds with a hit; in the whole collection about 6.5% have one here. % is scaled to controls: 0 for no effect and ±100 for the full control effect.

SMILES | Lassa entry inh | MARV entry inh | Vaccinia mCherry | HCMV antiviral | VACV Venus inh | FMDV inh
O=C1c2ccccc2/C(=C\c2ccc3[nH]ccc3c2)N1c1ccccc1 | · | · | ? | -66* | -30% | 24%
O=S1(=O)CC(N2CCN(CCO)CC2)CN1Cc1ccccc1 (centres undefined) | · | ? | i | -10 | 1% | -14%
COc1ccc(OC)c(NC(=O)c2ccc3c(=O)n(CCc4ccccc4)c(=S)[nH]c3c2)c1 | ? | ? | -10% | ? | -9% | 0.79µM*
COc1ccc(Cl)cc1N(CC(=O)NC(C)(C)C)S(=O)(=O)c1ccc(C)c([N+](=O)[O-])c1 | 8% | ? | -7% | -76* | -16% | -11%
COc1ccc(NC(=O)CC2C(=O)N(c3cccc(OC)c3)C(=O)N2CCC(C)C)cc1 (centres undefined) | -24% | -15% | · | -9 | · | 10%
Cn1c(=O)c2c(nc(-c3ccc(N(CCCl)CCCl)cc3)n2C)n(C)c1=O | ? | ? | ? | -30 | -22% | 32µM*
Nc1ccc2c3c(ccc([N+](=O)[O-])c13)CC2 | · | · | -20% | -69* | -12% | -26%
COc1ccc(COC(=O)C2=C(C)NC(=O)NC2c2cc(Br)c(O)c(OC)c2)cc1 (centres undefined) | · | · | · | 29 | · | -15%
COc1ccc(-c2[nH]ncc2CN2CCC(C(=O)N3CCOCC3)CC2)c(F)c1 | 1% | 8% | -9% | -63* | -9% | -5%
CC1(c2ccccc2)CC(C)(C)N(C(=O)c2cccc(Cl)c2)c2ccccc21 (centres undefined) | -19%[46.1 µM] | · | -9% | -72* | -7% | 3%
Cc1cc(OCCCn2c(CCNC(=O)C3CCCCC3)nc3ccccc32)ccc1Cl | -25%[46.1 µM] | ? | -7%[7.34 µM] | -73* | -11%[7.34 µM] | -4%
COCC(=O)Nc1cc(C(=O)N[C@H]2CCCCNC2=O)c2c(c1)nc(-c1ccncc1)n2C | · | · | -4% | · | 0% | 2%
O=C(Nc1ccccc1N1CCCCC1)C1CCN(S(=O)(=O)c2ccccc2C(F)(F)F)CC1 | ? | ? | -11% | -61* | -9% | -21%
NNC(=O)Nc1cccc(C(F)(F)F)c1 | -2%[46.1 µM] | 4%[46.1 µM] | -15% | 16 | 0% | -10%
O=C(C[n+]1ccc(-c2cc(C(=O)Nc3cccc(C(F)(F)F)c3)c3ccccc3n2)cc1)c1cccc([N+](=O)[O-])c1 | -24%[46.1 µM] | ? | -26% | -66* | 2% | ?
CSc1sc(C(=O)O)c2c1C(=O)CC(C)(C)C2 | · | · | · | 14 | · | -8%
Nn1c(SCC(=O)Nc2ccccc2F)nnc1C1CCCCC1 | · | · | · | -35 | · | -4%
COc1cc(Nc2cc3c(cn2)nc(Cc2ccccc2)n3C)cc(OC)c1OC | · | · | · | 31 | · | ·
COc1cccc(CN2CC(C(=O)NC3CCCCCC3)CCC2=O)c1 (centres undefined) | 0%[46.1 µM] | 24%[46.1 µM] | -10% | -20 | -5% | -10%
COc1ccc2c(c1)[nH]c1c(N3CCN(Cc4ccc5c(c4)OCO5)CC3)ncnc12 | ? | ? | ? | -39 | ? | 6.3µM*
CCNc1sc(C(=O)c2cccs2)c(N)c1-c1nc2ccccc2s1 | ? | ? | -19% | -80* | -18% | 4%
CCOC(=O)c1c(C)[nH]c(C(=O)COC(=O)CCSc2ccccc2)c1C | 13% | ? | -9% | 38 | -10% | 39%
CCOC(=O)c1ccc2c(c1)n(CC)c(/C=C/N(C)c1ccccc1)[n+]2CC | ? | ? | -12% | -100* | -15% | ?
Clc1ccc(-c2nc(-c3ccncc3)no2)c(Cl)c1 | · | · | · | 89 | · | 35%
O=C(NCC12CC3CC(CC(C3)C1)C2)c1cc2nc(-c3ccc(F)cc3)cc(C(F)(F)F)n2n1 | 25%[46.1 µM] | · | -19% | 2 | -18% | -15%
SMILES | Lassa entry inh | MARV entry inh | Vaccinia mCherry | HCMV antiviral | VACV Venus inh | FMDV inh
COc1ccc(OC)c(-c2noc(N3CCN(c4ccc(C(C)=O)cc4)CC3)n2)c1 | 7%[46.1 µM] | · | -10% | -15 | -13% | ?
C[C@@H](ON=C1[C@H]2CCn3c(=O)n(-c4ccccc4)c(=O)n3[C@@H]2[C@H](O)[C@@H]2O[C@H]12)c1cn([C@H](CO)Cc2ccccc2)nn1 | ? | -23%[14.2 µM] | · | · | · | ·
COc1ccccc1CNC(=O)C1CCN(C2=NS(=O)(=O)C(c3ccc(C)c(C)c3)=C2C)CC1 | 0%[46.1 µM] | · | -17% | -64* | -16% | ?
O=S(=O)(c1ccc(Cl)c(NC(=S)N/N=C/c2ccc(O)cc2)c1)N1CCOCC1 | 12µM* | ? | ? | -83* | ? | ?
O=C(Nc1ccc2nc(SCC(=O)N3CCOCC3)sc2c1)c1ccc(Br)cc1 | 1%[46.1 µM] | ? | -12% | -4 | -13% | ?
COc1ccc(Cl)cc1C(=O)Nc1ccc(NC(C)=O)cc1 | -20% | 2%[46.1 µM] | -20% | · | -13% | 8%
CN1CCN(c2ccc(S(=O)(=O)N3CCCCC3)cc2NC(=O)/C=C/c2ccc(Cl)c([N+](=O)[O-])c2)CC1 | 13µM* | ? | -10% | -80* | -27% | ?
O=C(NNc1ccccc1)c1ccc(Cl)c(Cl)c1 | ? | 7.1µM* | -9% | -77* | -9% | 18%
CCCS(=O)(=O)c1nc(S(=O)(=O)c2ccc(C)cc2)c(N2CCOCC2)s1 | 0% | 0% | i | -63* | -6% | 18%
C/C(=C\C(=O)c1c(O)cc(C)oc1=O)N(C)C | 17% | 16%[46.1 µM] | 13% | -8 | 0% | 2%
COc1ccc(-c2cc(C(=O)N3CCN(c4ccccc4)CC3)c3ccccc3n2)cc1OC | 4.5µM* | ? | · | 133 | 5% | -8%
COc1ccc(-n2nnnc2C(c2cc3ccccc3o2)N2CCC(n3c(=O)[nH]c4ccccc43)CC2)cc1 (centres undefined) | · | · | ? | -100* | ? | ?
CCNC(=O)NC(=O)COC(=O)c1ccccc1SCC(=O)NC(=O)NCC | ? | 14µM* | -15% | 125 | -12% | -73%
CN1CCN(c2ccc(S(=O)(=O)N3CCCCC3)cc2NC(=O)/C=C/c2ccc(OC(F)F)cc2)CC1 | ? | ? | ? | -13 | 13µM* | -4%
COc1ccccc1-c1ccnc(-n2ncc(C(=O)N(C)C(C)c3ccon3)c2C2CC2)n1 (centres undefined) | · | · | -10% | · | 2% | 47%
O=C(Nc1ccc(OC(F)F)cc1)Nc1cccc(C(F)(F)F)c1 | ? | ? | -25% | -80* | ? | 0%
O=S(c1ccc2ccccc2c1)c1cnns1 (centres undefined) | ? | ? | · | -68* | 10µM* | ?
COc1cc(C(=O)OCC(C)=O)cc(NC(=O)c2ccco2)c1OC | · | · | · | -69* | · | -30%
O=C([C@@H]1[C@@H](CO)[C@@H]2Cn3c(cccc3=O)[C@H]1N2Cc1cccc(Cl)c1)N1CCOCC1 | · | · | · | -7 | · | ·
